Source: PubChem BioAssay
For some assays here: Entries with a potency or affinity are not part of this list. Activity calls are given as the source filed them. Unless noted, how the calls were made is not given here.

Tests used:
[1] = antimalarial activity against Dd2 strain (AID 2302;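 active means growth inhibition above 50% at the single 2 µM test dose, taken to imply half-maximal potency below 2 µM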;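 further: 0% = DMSO untreated growth and 100% = chloroquine plus artemisinin killed control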); details: P. falciparum Dd2 in RBCs, LDH growth readout, 72 h; at 2 µM; active compounds read high
[2] = HepG2 cytotoxicity, primary screen, cytotoxicity control for P. falciparum antimalarial project, cell-based, ATP luminescence (AID 2303;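 active means inhibition above 50%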;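 further: 0% = DMSO wells and 100% = digitonin-killed cells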); details: HepG2 viability, 24-48 h, at 10 µM, active compounds read high
[3] = target: L-lactate dehydrogenase (Plasmodium falciparum (isolate CDC / Honduras)) (UniProt Q27743); experiment: PfLDH activity inhibition – cell lysate, 3D7 strain, counter-screen for P. falciparum growth inhibition project (AID 2304);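 further: 0% = vehicle and 100% = reference inhibitor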; details: P. falciparum 3D7 crude extract, LDH APAD/NBT absorbance; at 2 µM; active compounds read high
L-lactate dehydrogenase (Plasmodium falciparum (isolate CDC / Honduras)), sequence (Q27743 whole entry, looked up): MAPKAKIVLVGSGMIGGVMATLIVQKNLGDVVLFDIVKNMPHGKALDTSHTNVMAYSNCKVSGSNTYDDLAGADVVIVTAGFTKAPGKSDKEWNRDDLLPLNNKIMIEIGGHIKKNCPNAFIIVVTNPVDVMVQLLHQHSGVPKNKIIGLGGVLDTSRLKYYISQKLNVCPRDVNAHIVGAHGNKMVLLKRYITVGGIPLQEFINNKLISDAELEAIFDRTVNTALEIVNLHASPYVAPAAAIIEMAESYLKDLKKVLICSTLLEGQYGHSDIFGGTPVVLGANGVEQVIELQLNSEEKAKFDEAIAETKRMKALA

[4] = inhibition of 3D7 malaria parasite growth – strain 3D7 (AID 2306);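 further: 0% = DMSO wells and 100% = chloroquine plus artemisinin control wells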; details: P. falciparum 3D7 erythrocytic growth, LDH absorbance, 72 h; at 2 µM; active compounds read high
[5] = target: Calcium-dependent protein kinase 1 (Plasmodium falciparum (isolate 3D7)) (UniProt P62344); experiment: PfCDPK1 kinase inhibitors, biochemical, TCAMS library (AID 1159585; cut-off not given, nearly all actives have IC50 up to about 0.98 µM;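 further: inhibitors leave more ATP so luminescence rises with inhibition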); details: recombinant PfCDPK1, Kinase-Glo ATP depletion luminescence
Calcium-dependent protein kinase 1 (Plasmodium falciparum (isolate 3D7)), sequence (P62344 whole entry, looked up): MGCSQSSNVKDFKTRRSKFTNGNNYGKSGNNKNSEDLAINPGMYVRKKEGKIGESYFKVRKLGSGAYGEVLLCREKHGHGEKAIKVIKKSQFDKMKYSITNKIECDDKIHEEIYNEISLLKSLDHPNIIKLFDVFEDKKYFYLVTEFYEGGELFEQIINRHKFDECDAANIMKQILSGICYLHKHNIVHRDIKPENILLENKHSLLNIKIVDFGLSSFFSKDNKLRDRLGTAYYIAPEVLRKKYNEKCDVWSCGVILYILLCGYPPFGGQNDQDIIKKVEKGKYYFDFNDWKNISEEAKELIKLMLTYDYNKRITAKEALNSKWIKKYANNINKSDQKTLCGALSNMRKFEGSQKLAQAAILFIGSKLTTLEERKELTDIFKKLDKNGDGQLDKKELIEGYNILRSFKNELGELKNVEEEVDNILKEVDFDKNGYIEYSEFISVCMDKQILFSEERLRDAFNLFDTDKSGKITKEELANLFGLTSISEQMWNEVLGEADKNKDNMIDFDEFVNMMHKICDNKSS

[6] = target: Plasmodium falciparum protein kinase 6 (PK6, PF3D7_1337100) (UniProt Q8IDW1); experiment: PfPK6 kinase inhibitors, biochemical, TCAMS library (AID 1159586); details: recombinant PfPK6, Kinase-Glo ATP depletion luminescence
Plasmodium falciparum protein kinase 6 (PK6, PF3D7_1337100), sequence (Q8IDW1 1-305): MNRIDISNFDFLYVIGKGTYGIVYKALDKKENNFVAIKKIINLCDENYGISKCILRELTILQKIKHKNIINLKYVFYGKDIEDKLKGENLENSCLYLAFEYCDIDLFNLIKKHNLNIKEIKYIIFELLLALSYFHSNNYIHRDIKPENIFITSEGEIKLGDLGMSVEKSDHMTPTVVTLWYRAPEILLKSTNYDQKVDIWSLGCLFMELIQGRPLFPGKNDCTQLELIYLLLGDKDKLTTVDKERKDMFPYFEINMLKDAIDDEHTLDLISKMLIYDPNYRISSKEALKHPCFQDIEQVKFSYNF

[7] = target: Protein kinase 7 (PK7), Plasmodium falciparum 3D7 (PF3D7_0213400) (UniProt Q7YTF7); experiment: inhibition of Plasmodium PK7 catalytic activity – biochemical, TCAMS antimalarial set, Kinase-Glo luminescence (AID 1159587); details: recombinant PfPK7, Kinase-Glo ATP depletion luminescence
Protein kinase 7 (PK7), Plasmodium falciparum 3D7 (PF3D7_0213400), sequence (Q7YTF7 1-343): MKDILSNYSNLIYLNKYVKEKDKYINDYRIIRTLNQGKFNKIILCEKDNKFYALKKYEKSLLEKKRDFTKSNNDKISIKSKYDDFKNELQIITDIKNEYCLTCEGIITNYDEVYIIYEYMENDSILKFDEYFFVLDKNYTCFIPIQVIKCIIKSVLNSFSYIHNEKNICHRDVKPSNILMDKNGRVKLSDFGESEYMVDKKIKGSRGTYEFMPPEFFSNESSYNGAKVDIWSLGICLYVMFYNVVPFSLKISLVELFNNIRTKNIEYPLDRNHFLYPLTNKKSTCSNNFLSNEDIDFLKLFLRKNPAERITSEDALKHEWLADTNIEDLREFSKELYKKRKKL

[8] = target: Calcium-dependent protein kinase 4 (Plasmodium falciparum (isolate 3D7)) (UniProt Q8IBS5); experiment: PfCDPK4 kinase inhibitors, biochemical, TCAMS library (AID 1159588; cut-off not given, nearly all actives have IC50 up to about 0.91 µM); details: recombinant PfCDPK4, Kinase-Glo ATP depletion luminescence
Calcium-dependent protein kinase 4 (Plasmodium falciparum (isolate 3D7)), sequence (Q8IBS5 whole entry, looked up): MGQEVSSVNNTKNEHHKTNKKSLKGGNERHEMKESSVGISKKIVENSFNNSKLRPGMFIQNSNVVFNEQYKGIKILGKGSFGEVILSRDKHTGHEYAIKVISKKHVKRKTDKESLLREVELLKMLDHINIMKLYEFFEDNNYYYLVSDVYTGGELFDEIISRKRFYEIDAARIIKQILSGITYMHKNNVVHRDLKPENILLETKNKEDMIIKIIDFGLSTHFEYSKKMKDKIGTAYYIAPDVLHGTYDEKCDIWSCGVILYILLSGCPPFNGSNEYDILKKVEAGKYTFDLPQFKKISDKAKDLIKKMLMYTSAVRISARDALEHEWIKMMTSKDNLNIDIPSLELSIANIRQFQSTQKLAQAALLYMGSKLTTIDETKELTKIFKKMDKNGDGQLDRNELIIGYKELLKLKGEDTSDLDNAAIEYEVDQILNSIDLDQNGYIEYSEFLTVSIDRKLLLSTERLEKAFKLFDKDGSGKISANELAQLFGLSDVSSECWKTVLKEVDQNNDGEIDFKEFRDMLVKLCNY

CNCCNCc1ccc(-c2ccc(-c3nc4c(C)cccc4[nH]3)cc2)cc1
active: growth inhibition [1] 79% | growth inhibition [4] 96%
inactive: inhibition [2] 19% | inhibition [3] -5% | outcome [5] | outcome [6] | outcome [7] | outcome [8]

COc1cc(C(=O)N2CCN(C(C)C)CC2)ccc1CN(C)CCCN1CCN(c2cccc(Cl)c2Cl)CC1
inactive: inhibition [3] 0% | outcome [5] | outcome [6] | outcome [7] | outcome [8]
active: growth inhibition [1] 87% | inhibition [2] 56% | growth inhibition [4] 101%

CCc1ccc(CNCC(CCNc2cc(=O)c3ccccc3[nH]2)NCc2cc(Br)cc(Br)c2)o1 (configuration not stated)
active: growth inhibition [1] 92% | growth inhibition [4] 100%
inactive: inhibition [2] -11% | inhibition [3] 1% | outcome [5] | outcome [6] | outcome [7] | outcome [8]

Cc1[nH]cnc1CSCCNC(N)=NCCCCCCCCN=C(N)NCCSCc1nc[nH]c1C
active: growth inhibition [1] 95% | growth inhibition [4] 96%
inactive: inhibition [2] 24% | inhibition [3] -10% | outcome [5] | outcome [6] | outcome [7] | outcome [8]
